# Records with an inconclusive call do not appear. Activity calls are given as the source filed them. How the source made its calls, unless noted: active means hit-call score of the fitted dose curve at least 0.9, where 1 is the maximum; inconclusive means response in the unintended direction; inactive means score below 0.9.
# Key:
# [1] = target: human Peroxisome Proliferator-activated Receptor delta (PPARd), PPARD (gene 5467) (UniProt Q03181); assay: ATG_PPARd_TRANS: Attagene TRANS-FACTORIAL HepG2 Assay for human Peroxisome Proliferator-activated Receptor delta (PPARd) (AID 2283002)
# Procedure, shortened: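 HepG2 cells transiently transfected with GAL4-UAS multiplexed reporter units driven by exogenous chimeric NR-GAL4 proteins; 24 h compound exposure. Reporter mRNA measured by RT-PCR, 6-FAM primer extension, HpaI digestion and capillary electrophoresis; gain of signal fitted relative to DMSO.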
# [2] = target: Peroxisome proliferator-activated receptor gamma (Homo sapiens) (UniProt P37231); assay: ATG_PPARg_TRANS: Attagene TRANS-FACTORIAL HepG2 Assay for human Peroxisome Proliferator-activated Receptor-gamma (PPARg) (AID 2283007)
# Procedure, shortened: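 HepG2 cells are transiently transfected with GAL4-UAS reporter units driven by chimeric NR-Gal4 fusions and dosed for 24 h. Reporter mRNA is quantified by RT-PCR, 6-FAM labelling, HpaI digestion and capillary electrophoresis. Induction is scored against DMSO.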
# [3] = target: human RAR-related Orphan Receptor beta (RORb), RORB (gene 6096) (UniProt Q92753); assay: ATG_RORb_TRANS: Attagene TRANS-FACTORIAL HepG2 Assay for human RAR-related Orphan Receptor beta (RORb) (AID 2283010)
# Procedure, shortened: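 Read-out is reporter mRNA induction, quantified by RT-PCR with fluorescent capillary electrophoresis, 24 h post-dose in transiently transfected HepG2 expressing exogenous NR-Gal4 chimera. Activity fitted upward versus DMSO.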
# [4] = target: human RAR-related Orphan Receptor gamma (RORg), RORC (gene 6097) (UniProt P51449); assay: ATG_RORg_TRANS: Attagene TRANS-FACTORIAL HepG2 Assay for human RAR-related Orphan Receptor gamma (RORg) (AID 2283011)
# Procedure, shortened: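 Chimeric RORg-Gal4 transactivation in transfected HepG2; 24 h exposure; RT-PCR/capillary electrophoresis readout of reporter mRNA, DMSO baseline.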
# [5] = target: Retinoic acid receptor RXR-alpha (Homo sapiens) (UniProt P19793); assay: ATG_RXRa_TRANS: Attagene TRANS-FACTORIAL HepG2 Assay for human Retinoid X Receptor alpha (RXRa) (AID 2283012)
# Procedure, shortened: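 TRANS format reporting activity of exogenous RXRa-Gal4 chimera in transiently transfected HepG2, 24 h exposure. Reporter transcripts quantified by RT-PCR with capillary electrophoresis, with gain of signal scored relative to DMSO.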
# [6] = target: human Thyroid Receptor alpha (THRa1), THRA (gene 7067) (UniProt P10827); assay: ATG_THRa1_TRANS: Attagene TRANS-FACTORIAL HepG2 Assay for human Thyroid Receptor alpha (THRa1) (AID 2283014)
# Procedure, shortened: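 Measured here is mRNA from a GAL4-UAS reporter in transfected HepG2 cells carrying a Gal4-fused receptor, 24 h post-dose. DMSO served as negative control and baseline.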
# [7] = target: Nuclear receptor subfamily 1 group I member 2 (Homo sapiens) (UniProt O75469); assay: ATG_PXR_TRANS: Attagene TRANS-FACTORIAL HepG2 Assay for human Pregnane X Receptor (PXR) (AID 2283008)
# Procedure, shortened: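 Transient HepG2 transfectants carrying multiplexed reporter transcription units; PXR activity read through a Gal4 chimera. 24 h exposure. RT-PCR/CE fluorescence; upward curve fit referenced to DMSO.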
# [8] = target: human Retinoid X Receptor beta (RXRb), RXRB (gene 6257) (UniProt P28702); assay: ATG_RXRb_TRANS: Attagene TRANS-FACTORIAL HepG2 Assay for human Retinoid X Receptor beta (RXRb) (AID 2283013)
# Procedure, shortened: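 Readout is reporter transcript induction after 24 h dosing. It is measured by RT-PCR of total RNA followed by fluorescent capillary electrophoresis. HepG2 liver cells carry transfected multiple reporter units driven by an exogenous RXRb-Gal4 fusion; activity is relative to DMSO.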
# [9] = target: Retinoic acid receptor alpha (Homo sapiens) (UniProt P10276); assay: ATG_RARa_TRANS: Attagene TRANS-FACTORIAL HepG2 Assay for human Retinoic Acid Receptor alpha (RARa) (AID 2283005)
# Procedure, shortened: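 HepG2 transiently transfected with multiplex GAL4-UAS reporter units including a human RARa–GAL4 chimera; 24 h compound exposure. Reporter mRNA quantified by RT-PCR, 6-FAM labeling and capillary electrophoresis; gain of signal versus DMSO.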
# [10] = target: human Retinoic Acid Receptor gamma (RARg), RARG (gene 5916) (UniProt P13631); assay: ATG_RARg_TRANS: Attagene TRANS-FACTORIAL HepG2 Assay for human Retinoic Acid Receptor gamma (RARg) (AID 2283009)
# Procedure, shortened: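 Transactivation of exogenous RARg-Gal4 fusion measured as reporter transcript induction after 24 h in transfected HepG2 cells. RNA reverse-transcribed, amplified, fluorescently labeled and resolved by capillary electrophoresis; increase relative to DMSO.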
# [11] = read-out: Intercellular Adhesion Molecule 1 (ICAM1), ICAM1 (gene 3383); assay: BSK_3C_ICAM1: BioMAP Diversity Plus: 3C Assay for Intercellular Adhesion Molecule 1 (ICAM1) Biomarker Activity (AID 2283003; active means hit-call score of the fitted dose curve at least 0.9, where 1 is the maximum; inactive means score below 0.9); settings: primary human endothelial cells (HUVEC); actives raise or lower the signal
# Procedure, shortened: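 ELISA readout of ICAM1 in human umbilical vein endothelial cells in the 3C system, taken 24 h post-dose. Gain or loss of signal versus DMSO was fitted in both directions, with SRB total-protein staining run in parallel.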
# [12] = target: human Retinoic Acid Receptor beta (RARb), RARB (gene 5915) (UniProt P10826); assay: ATG_RARb_TRANS: Attagene TRANS-FACTORIAL HepG2 Assay for human Retinoic Acid Receptor beta (AID 2283004)
# Procedure, shortened: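 Fluorescent capillary-electrophoresis detection of GAL4-UAS reporter mRNA defines the endpoint, with induction over DMSO-treated wells scored as activity. Transiently transfected human hepatoma HepG2 cells expressing exogenous NR–Gal4 proteins are exposed to test chemicals for 24 h.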
# [13] = BSK_3C_Proliferation: Cell Proliferation Assessment in the BioMAP Diversity Plus: 3C Assay (AID 2283006; active means hit-call score of the fitted dose curve at least 0.9, where 1 is the maximum; inactive means score below 0.9;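 on AC50: potency may reflect either rise or fall in cell number versus DMSO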); settings: primary human endothelial cells (HUVEC)
# Procedure, shortened: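 Proliferation as total protein: sulforhodamine B (0.1%) stain of TCA-fixed subconfluent human umbilical vein endothelial cells, absorbance 560 nm, 48 h after dosing. Activity fitted in both directions against DMSO baseline.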
# [14] = read-out: Interleukin-1 alpha (IL1a), IL1A (gene 3552); assay: BSK_BE3C_IL1a: BioMAP Diversity Plus: BE3C Assay for Interleukin-1 alpha (IL1a) Biomarker Activity (AID 2283016; active means hit-call score of the fitted dose curve at least 0.9, where 1 is the maximum; inactive means score below 0.9); settings: primary human bronchial epithelial cells; actives raise or lower the signal
# Procedure, shortened: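 IL-1a measured by ELISA after 24 h treatment of human primary bronchial epithelial cells, with gain or loss of signal fitted versus DMSO. Parallel cultures stained with SRB gauge overt cytotoxicity.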
# [15] = read-out: Monocyte Chemoattractant Protein-1 (MCP1), CCL2 (gene 6347); assay: BSK_3C_MCP1: BioMAP Diversity Plus: 3C Assay for Monocyte Chemoattractant Protein-1 (MCP1) Biomarker Activity (AID 2283017; active means hit-call score of the fitted dose curve at least 0.9, where 1 is the maximum; inactive means score below 0.9); settings: primary human endothelial cells (HUVEC); actives raise or lower the signal
# Procedure, shortened: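 Using human vascular primary endothelium, researchers measured MCP-1 by ELISA 24 h after treatment, with DMSO serving as negative control for bidirectional fitting.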
# [16] = read-out: Monocyte Chemoattractant Protein-1 (MCP1), CCL2 (gene 6347); assay: BSK_4H_MCP1: BioMAP Diversity Plus: 4H Assay for Monocyte Chemoattractant Protein-1 (MCP1) Biomarker Activity (AID 2283018; active means hit-call score of the fitted dose curve at least 0.9, where 1 is the maximum; inactive means score below 0.9); settings: primary human endothelial cells (HUVEC); actives raise or lower the signal
# Procedure, shortened: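 ELISA of MCP-1 (CCL2) 24 h after chemical dosing of HUVEC in the BioMAP 4H system. Gain or loss versus DMSO fitted; parallel SRB staining (560 nm) tracked overt cytotoxicity.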
# [17] = read-out: Interleukin-8 (IL8), CXCL8 (gene 3576); assay: BSK_3C_IL8: BioMAP Diversity Plus: 3C Assay for Interleukin-8 (IL8) Biomarker Activity (AID 2283020; active means hit-call score of the fitted dose curve at least 0.9, where 1 is the maximum; inactive means score below 0.9); settings: primary human endothelial cells (HUVEC); actives raise or lower the signal
# Procedure, shortened: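 IL-8 was measured by ELISA in HUVEC cultures 24 h after chemical dosing, with gain or loss of signal fitted relative to DMSO. Parallel SRB total-protein staining tracked overt cytotoxicity.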
# Chain of Peroxisome proliferator-activated receptor gamma (Homo sapiens) (P37231 whole entry, looked up, the tested form may be a part): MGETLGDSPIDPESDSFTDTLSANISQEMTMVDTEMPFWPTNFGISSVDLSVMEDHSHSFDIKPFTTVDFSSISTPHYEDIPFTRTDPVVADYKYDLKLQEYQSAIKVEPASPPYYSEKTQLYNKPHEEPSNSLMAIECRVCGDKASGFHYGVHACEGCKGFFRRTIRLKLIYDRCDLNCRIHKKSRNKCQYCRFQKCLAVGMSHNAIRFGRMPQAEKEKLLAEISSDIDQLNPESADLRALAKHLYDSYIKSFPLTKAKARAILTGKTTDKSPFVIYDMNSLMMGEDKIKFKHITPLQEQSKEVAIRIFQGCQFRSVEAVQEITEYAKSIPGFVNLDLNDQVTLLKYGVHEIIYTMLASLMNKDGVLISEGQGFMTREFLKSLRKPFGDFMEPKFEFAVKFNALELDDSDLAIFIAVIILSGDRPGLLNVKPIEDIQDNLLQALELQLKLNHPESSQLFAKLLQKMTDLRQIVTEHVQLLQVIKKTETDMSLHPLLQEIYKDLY
# Chain of Nuclear receptor subfamily 1 group I member 2 (Homo sapiens) (O75469 whole entry, looked up, the tested form may be a part): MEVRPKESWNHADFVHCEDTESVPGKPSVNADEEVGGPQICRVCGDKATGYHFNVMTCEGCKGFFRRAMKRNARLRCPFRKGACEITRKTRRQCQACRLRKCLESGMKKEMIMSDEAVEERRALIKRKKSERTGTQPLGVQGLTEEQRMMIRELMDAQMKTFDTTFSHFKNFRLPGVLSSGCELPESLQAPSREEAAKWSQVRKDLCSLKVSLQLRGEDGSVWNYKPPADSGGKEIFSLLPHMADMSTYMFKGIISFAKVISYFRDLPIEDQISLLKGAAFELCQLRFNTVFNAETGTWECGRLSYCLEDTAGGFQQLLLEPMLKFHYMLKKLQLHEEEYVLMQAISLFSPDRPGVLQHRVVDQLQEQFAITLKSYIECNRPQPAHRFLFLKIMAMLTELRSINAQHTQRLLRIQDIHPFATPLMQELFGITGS
# Chain of human Thyroid Receptor alpha (THRa1), THRA (gene 7067) (P10827 whole entry, looked up, the tested form may be a part): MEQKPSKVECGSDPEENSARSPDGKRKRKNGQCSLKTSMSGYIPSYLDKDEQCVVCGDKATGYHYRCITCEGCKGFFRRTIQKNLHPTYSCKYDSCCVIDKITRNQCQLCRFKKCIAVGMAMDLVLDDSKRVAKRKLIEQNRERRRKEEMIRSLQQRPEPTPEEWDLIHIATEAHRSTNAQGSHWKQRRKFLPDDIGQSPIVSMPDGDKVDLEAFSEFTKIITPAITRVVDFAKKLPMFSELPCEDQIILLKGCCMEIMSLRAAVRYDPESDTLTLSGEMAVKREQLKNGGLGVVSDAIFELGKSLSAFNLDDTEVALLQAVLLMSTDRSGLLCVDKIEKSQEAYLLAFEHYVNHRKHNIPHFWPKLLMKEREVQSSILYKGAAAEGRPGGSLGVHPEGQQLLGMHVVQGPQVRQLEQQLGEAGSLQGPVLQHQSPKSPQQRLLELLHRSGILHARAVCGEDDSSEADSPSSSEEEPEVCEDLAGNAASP
# Chain of human Retinoic Acid Receptor gamma (RARg), RARG (gene 5916) (P13631 whole entry, looked up, the tested form may be a part): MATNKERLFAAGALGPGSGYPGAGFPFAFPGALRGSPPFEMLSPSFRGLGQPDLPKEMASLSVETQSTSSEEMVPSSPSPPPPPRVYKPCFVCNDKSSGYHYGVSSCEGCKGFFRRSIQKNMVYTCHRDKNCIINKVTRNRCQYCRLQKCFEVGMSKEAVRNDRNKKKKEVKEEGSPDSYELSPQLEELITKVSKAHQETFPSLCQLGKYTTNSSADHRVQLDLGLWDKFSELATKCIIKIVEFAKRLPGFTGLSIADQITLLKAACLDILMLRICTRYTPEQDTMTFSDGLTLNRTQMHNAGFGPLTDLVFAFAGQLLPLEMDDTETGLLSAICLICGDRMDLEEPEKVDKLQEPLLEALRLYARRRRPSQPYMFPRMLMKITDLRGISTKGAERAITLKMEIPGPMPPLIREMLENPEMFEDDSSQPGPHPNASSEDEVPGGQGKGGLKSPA
# Chain of human Retinoid X Receptor beta (RXRb), RXRB (gene 6257) (P28702 whole entry, looked up, the tested form may be a part): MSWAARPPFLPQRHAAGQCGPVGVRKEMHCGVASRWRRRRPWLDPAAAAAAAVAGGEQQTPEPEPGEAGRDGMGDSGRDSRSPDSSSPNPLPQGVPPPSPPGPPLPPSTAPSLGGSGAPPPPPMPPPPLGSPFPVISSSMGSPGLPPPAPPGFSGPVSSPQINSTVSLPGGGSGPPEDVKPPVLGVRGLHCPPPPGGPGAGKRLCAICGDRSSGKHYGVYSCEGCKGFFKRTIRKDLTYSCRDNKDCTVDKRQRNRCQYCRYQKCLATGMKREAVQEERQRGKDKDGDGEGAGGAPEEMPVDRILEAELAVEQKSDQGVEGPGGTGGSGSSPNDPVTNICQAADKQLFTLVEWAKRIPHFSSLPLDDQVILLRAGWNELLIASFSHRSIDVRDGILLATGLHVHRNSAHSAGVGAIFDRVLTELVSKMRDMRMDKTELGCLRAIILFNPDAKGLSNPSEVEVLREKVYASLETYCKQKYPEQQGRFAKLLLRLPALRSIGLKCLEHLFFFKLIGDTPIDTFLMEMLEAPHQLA
# Chain of Retinoic acid receptor RXR-alpha (Homo sapiens) (P19793 whole entry, looked up, the tested form may be a part): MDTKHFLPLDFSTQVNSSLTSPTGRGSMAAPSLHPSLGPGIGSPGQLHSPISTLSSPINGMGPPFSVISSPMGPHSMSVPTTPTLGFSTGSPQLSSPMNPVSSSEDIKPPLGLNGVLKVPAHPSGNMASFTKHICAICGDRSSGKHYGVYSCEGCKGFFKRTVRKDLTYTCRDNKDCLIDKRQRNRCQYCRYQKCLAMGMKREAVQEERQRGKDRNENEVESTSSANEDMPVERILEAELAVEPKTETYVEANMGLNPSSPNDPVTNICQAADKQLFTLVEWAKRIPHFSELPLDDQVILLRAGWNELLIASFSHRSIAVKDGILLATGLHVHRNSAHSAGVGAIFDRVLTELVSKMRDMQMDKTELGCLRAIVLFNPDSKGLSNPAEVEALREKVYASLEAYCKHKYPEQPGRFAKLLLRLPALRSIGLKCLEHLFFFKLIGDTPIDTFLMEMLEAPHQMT
# Chain of human RAR-related Orphan Receptor beta (RORb), RORB (gene 6096) (Q92753 whole entry, looked up, the tested form may be a part): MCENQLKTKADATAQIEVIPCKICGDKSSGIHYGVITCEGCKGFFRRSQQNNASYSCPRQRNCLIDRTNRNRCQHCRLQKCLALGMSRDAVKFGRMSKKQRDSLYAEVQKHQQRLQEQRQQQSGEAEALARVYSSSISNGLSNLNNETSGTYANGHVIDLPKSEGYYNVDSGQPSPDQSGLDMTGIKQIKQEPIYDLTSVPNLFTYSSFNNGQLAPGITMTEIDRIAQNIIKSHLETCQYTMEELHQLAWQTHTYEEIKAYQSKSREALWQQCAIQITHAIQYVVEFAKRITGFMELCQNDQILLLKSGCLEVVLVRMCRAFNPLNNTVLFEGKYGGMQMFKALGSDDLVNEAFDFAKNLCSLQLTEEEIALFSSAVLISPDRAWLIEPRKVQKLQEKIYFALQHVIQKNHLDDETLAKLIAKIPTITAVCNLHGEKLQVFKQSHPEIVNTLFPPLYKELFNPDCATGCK
# Chain of Retinoic acid receptor alpha (Homo sapiens) (P10276 whole entry, looked up, the tested form may be a part): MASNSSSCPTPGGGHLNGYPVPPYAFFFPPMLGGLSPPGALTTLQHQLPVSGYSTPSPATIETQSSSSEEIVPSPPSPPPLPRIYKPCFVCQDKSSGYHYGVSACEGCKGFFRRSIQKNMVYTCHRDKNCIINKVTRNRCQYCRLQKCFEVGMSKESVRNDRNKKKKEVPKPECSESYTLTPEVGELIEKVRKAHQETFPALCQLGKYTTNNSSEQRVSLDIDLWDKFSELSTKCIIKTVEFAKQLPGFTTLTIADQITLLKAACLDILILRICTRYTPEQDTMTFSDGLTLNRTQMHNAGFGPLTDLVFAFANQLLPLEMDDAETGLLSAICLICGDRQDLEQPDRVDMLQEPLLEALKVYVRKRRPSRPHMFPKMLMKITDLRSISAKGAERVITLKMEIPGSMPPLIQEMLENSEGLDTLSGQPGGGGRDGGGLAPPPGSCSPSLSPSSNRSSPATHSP
# Chain of human Peroxisome Proliferator-activated Receptor delta (PPARd), PPARD (gene 5467) (Q03181 whole entry, looked up, the tested form may be a part): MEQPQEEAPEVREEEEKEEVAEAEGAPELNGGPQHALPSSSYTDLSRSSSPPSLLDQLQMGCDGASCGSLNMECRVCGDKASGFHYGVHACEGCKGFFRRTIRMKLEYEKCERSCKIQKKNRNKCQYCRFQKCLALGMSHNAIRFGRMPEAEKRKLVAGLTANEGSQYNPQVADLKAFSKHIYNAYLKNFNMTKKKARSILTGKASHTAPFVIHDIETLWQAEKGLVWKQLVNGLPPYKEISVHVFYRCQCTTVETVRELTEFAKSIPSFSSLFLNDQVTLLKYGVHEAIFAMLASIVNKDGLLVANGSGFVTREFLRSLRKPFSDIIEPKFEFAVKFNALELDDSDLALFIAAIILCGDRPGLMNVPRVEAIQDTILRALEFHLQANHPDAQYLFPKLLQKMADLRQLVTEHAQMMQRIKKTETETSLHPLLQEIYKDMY
# Chain of human Retinoic Acid Receptor beta (RARb), RARB (gene 5915) (P10826 whole entry, looked up, the tested form may be a part): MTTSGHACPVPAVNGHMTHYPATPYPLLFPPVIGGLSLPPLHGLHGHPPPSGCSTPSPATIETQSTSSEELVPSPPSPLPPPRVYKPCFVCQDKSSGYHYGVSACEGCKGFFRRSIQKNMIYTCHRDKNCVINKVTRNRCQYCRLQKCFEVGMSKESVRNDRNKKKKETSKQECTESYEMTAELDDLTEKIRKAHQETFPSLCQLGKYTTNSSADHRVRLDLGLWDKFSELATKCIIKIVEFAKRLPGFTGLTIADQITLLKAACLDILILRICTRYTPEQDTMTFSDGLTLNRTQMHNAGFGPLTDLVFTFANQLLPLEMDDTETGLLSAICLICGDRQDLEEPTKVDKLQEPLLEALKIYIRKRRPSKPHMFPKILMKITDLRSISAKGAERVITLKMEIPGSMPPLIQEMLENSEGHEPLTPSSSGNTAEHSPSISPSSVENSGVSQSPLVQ
compound,measurement,setting,value
O=CC=O,outcome,[1],inactive
same,outcome,[2],inactive
same,outcome,[3],inactive
same,outcome,[4],inactive
same,outcome,[5],inactive
same,outcome,[6],inactive
C[C@H]1CCCC(=O)CCC/C=C/c2cc(O)cc(O)c2C(=O)O1,outcome,[1],inactive
same,outcome,[2],inactive
same,AC50,[7],0.407 µM (active)
same,AC50,[8],9.82 µM (active)
same,outcome,[6],inactive
CCCCCCCCCl,outcome,[1],inactive
same,outcome,[9],inactive
same,outcome,[2],inactive
same,outcome,[10],inactive
same,outcome,[3],inactive
same,outcome,[5],inactive
same,outcome,[8],inactive
O=Cc1cccc(Oc2ccccc2)c1,outcome,[11],inactive
same,outcome,[12],inactive
same,outcome,[13],inactive
same,outcome,[2],inactive
same,outcome,[7],inactive
same,outcome,[3],inactive
same,outcome,[8],inactive
same,outcome,[6],inactive
same,outcome,[14],inactive
same,outcome,[15],inactive
same,outcome,[16],inactive
same,outcome,[17],inactive
Nc1cccc2ccccc12,outcome,[11],inactive
same,AC50,[13],7.58 µM (active)
same,outcome,[2],inactive
same,outcome,[7],inactive
same,outcome,[5],inactive
same,outcome,[8],inactive
same,outcome,[6],inactive
same,outcome,[14],inactive
same,outcome,[15],inactive
same,outcome,[16],inactive
same,outcome,[17],inactive
CCOC(=O)Nc1cccc(OC(=O)Nc2ccccc2)c1,outcome,[1],inactive
same,outcome,[9],inactive
same,outcome,[2],inactive
same,outcome,[7],inactive
same,outcome,[6],inactive
Clc1ccc(COC(Cn2ccnc2)c2ccc(Cl)cc2Cl)cc1 (stereo unspecified),outcome,[1],inactive
same,AC50,[2],4.84 µM (active)
same,AC50,[7],0.44 µM (active)
same,outcome,[5],inactive
same,AC50,[8],0.103 µM (active)
O=C1CCCN1,outcome,[1],inactive
same,outcome,[2],inactive
same,outcome,[4],inactive
same,outcome,[5],inactive
C=CC(=O)N(C)C,outcome,[1],inactive
same,outcome,[2],inactive
same,outcome,[5],inactive
same,outcome,[6],inactive
CC(Br)C(=O)O (stereo unspecified),outcome,[1],inactive
same,outcome,[12],inactive
same,outcome,[10],inactive
same,outcome,[5],inactive
Cc1cc(=O)[nH]o1,outcome,[1],inactive
same,outcome,[2],inactive
same,outcome,[7],inactive
same,outcome,[3],inactive
same,outcome,[8],inactive
CCOP(=O)(CN(CCO)CCO)OCC,outcome,[1],inactive
same,outcome,[9],inactive
same,outcome,[2],inactive
same,outcome,[10],inactive
same,outcome,[3],inactive
same,outcome,[8],inactive
same,outcome,[6],inactive
Cc1ccccc1C(=O)Nc1cccc(OC(C)C)c1,outcome,[1],inactive
same,AC50,[2],27.9 µM (active)
same,AC50,[7],2.62 µM (active)
same,outcome,[5],inactive
same,outcome,[8],inactive
same,outcome,[6],inactive
